Screening data as filed in PubChem BioAssay.
Sampled rows, rich in hits. Any-hit rate of the full collection: about 5.7%.
ATXN2 expr inh: reduces ATXN2 reporter expression in HEK-293 cells; 360,000 compounds, 0.72% hits; Potency, µM (series often up to 57 µM), for inactives: top-dose activity change, negative = inhibition, most hits filed as inhibitors; HEK-293 ATXN2-luciferase reporter, luminescence, 24 h; also: potency is read from the fitted curve at half-maximal effect; % is scaled to controls: 0 for no effect and ±100 for the full control effect; nearly all actives have a fitted effect of over 55% in size
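ATXN2-luciferase reporter cells (luciferase flanked by upstream and downstream ATXN2 gene portions) were treated 24 h at 37 °C with compounds at up to 57 uM. SteadyGlo luminescence gave expression; GF-AFC fluorescence gave viability.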
IL1B secr inh: inflammasome signaling inhibition, IL-1 beta readout | activity change, % at 57.5 µM | 360,000 compounds, 4.7% hits | THP-1 LPS/ATP IL-1B secretion, AlphaLISA, 16 h; hits give low values; in the data active = activity change below about -50%; inconclusive = mostly about -30% to -49%; also: % is scaled to controls: 0 for no effect and ±100 for the full control effect
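THP-1 cells pretreated 1 hr with compounds (up to 57.5 uM final), then stimulated with LPS (250 ng/mL final) plus ATP (1.25 mM final); secreted IL-1B measured by AlphaLISA after 16 hr, decreased signal indicating inhibition.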
HepG2 viability: kills HepG2 cells in TGF-b inhibitor counter-screen. HepG2 CAGA-GFP viability, ATP luminescence, 18 h. 410,000 compounds, 0.76% hits. Potency, µM (top dose mostly 46.1 µM), for inactives: top-dose activity change, negative = cytotoxicity, usual class: cytotoxic. AID 588856; also: potency is read from the fitted curve at half-maximal effect
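HepG2 CAGA-GFP cells (1000/well, DMEM with 1% FBS) received compound, then TGF-beta at 500 pg/mL final, and were incubated 18 hours at 37 degrees C. Viability was read by CellTiter-Glo luminescence. Media-only wells were set as complete cell-killing and DMSO as no toxicity.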
S2 tox: reduces viability in counter-screen for ATXN expression inhibitors | S2 cells (HEK-293 line with an ATXN2-luciferase reporter) viability, CellTiter-Fluor protease fluorescence, 24 h | Potency, µM (highest dose often 56.7 µM), hits mostly cytotoxic | 400,000 compounds, 0.49% hits; also: potency is read from the fitted curve at half-maximal effect; nearly all actives have a fitted effect of over 40% in size
TGFb inhibitor: blocks TGF-b signaling; Potency, µM (series often up to 46.1 µM), inactives show at the highest dose activity, negative = inhibition, actives largely listed as inhibitors; 410,000 compounds, 1.2% hits; AID 588855; HepG2 CAGA-GFP TGF-b/SMAD3 reporter, GFP fluorescence, 18 h; TGF-beta stimulated, 500 pg/mL final; also: potency is read from the fitted curve at half-maximal effect; % is scaled to controls: 0 for no effect and ±100 for the full control effect; nearly all actives have a fitted effect of over 65% in size
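Read-out: total well GFP (ex488/em500-530) summed from mean per-cell fluorescence. Cells: HEPG2 CAGA-GFP, 1% FBS DMEM, 18 h at 37 degrees C with 500 pg/mL final TGF-beta. Unstimulated wells served as the full-inhibition control; stimulated DMSO wells = 0%.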
The depositor's hits bear a star; i = inactive; ? = inconclusive; nt = no result given; ! = not active in a repeat; [ ] = another dose, or the depositor's remark. Unless noted, calls follow the shape of the dose curve; as a rule, active = well fitted curve in the direction sought with a large enough effect; inconclusive = small, poorly fitted or top-dose-only effect, or another doubt; inactive = no such curve, though single readings can be large; an effect the other way counts as inactive or inconclusive.

SMILES | ATXN2 expr inh | IL1B secr inh | HepG2 viability | S2 tox | TGFb inhibitor
O=c1cc(-c2c(F)c(F)c(F)c(F)c2F)oc2ccccc12 | 22µM* | -100* | -61% | ? | -5%
COC(=O)COc1ccccc1/C=C1/NC(=O)NC1=O | -2% | -71* | -2% | i | -6%
CCCCCc1cc(=O)oc2c(C(CCN3CCCCC3)c3ccc(OC)cc3)c(OC)cc(OC)c12 (centres undefined) | ? | ? | 11µM*! | 32µM* | ?
COc1ccc(-c2cc(C3CCN(Cc4ccc([N+](=O)[O-])cc4)CC3)[nH]n2)cc1 | -32%[11.3 µM] | -84* | 16% | i | 7%
Cc1ccc(S(=O)(=O)c2c(Nc3cc(F)ccc3F)sc(C(=O)c3ccc(F)cc3)c2N)cc1 | -10% | nt | -32% | i | ?
COc1ccccc1N1CCN(C(=O)c2ccc3[nH]c4c(c3c2)CCCC4)CC1 | -8% | -76* | 1% | i | 0%
COc1ccc2c(CNCc3ccco3)c(C(=O)O)n(Cc3ccccc3)c2c1 | -15% | nt | 0% | ? | 0%
CCCCN1/C(=C/c2cccc[n+]2C)Sc2cc(NC(C)=O)ccc21 | nt | 8 | -17% | i | -4%
CCCC[n+]1ccn(-c2nc3ccccc3nc2[N-]S(=O)(=O)c2ccc(Br)cc2)c1 | -25% | 13 | -166% | i | -2%
O=C(Cn1ncc2ccc(Cl)cc21)NCc1ccc(F)cc1 | -6% | nt | 7% | i | -9%
N#Cc1cn(Cc2cccc(Cl)c2)c2ccccc12 | -6% | -3 | 16% | i | -6%
Cc1cc(=O)[nH]c2nnc(SCCC(C)C)n12 | nt | nt | -2% | nt | 7%
OC(c1ccc(-c2ccccc2)cc1)c1ncc(-c2ccc(C(F)(F)F)cc2)[nH]1 (centres undefined) | ? | -11 | -113% | ? | ?
CC(=O)c1cccc(Nc2ccc3cc(S(=O)(=O)N4CCCC4)ccc3n2)c1 | -12% | nt | -19% | i | -32%
CCC(=O)OCC(=O)[C@@]1(OC(=O)CC)[C@@H](C)C[C@H]2[C@@H]3CCC4=CC(=O)C=C[C@]4(C)[C@@]3(Cl)[C@@H](O)C[C@@]21C | -20% | -58* | -6% | ? | 34%
O=C(Cn1ncc2c(=O)oc3ccccc3c21)N1CCN(c2ccc(Cl)cc2)CC1 | -18% | nt | -2% | i | 4%
COc1ccc(OCC(=O)N2CCN(c3nnc(-c4ccccc4)c4ccccc34)CC2)cc1 | -13% | -66* | -13% | i | -4%
CC(C)C[C@H](NC(=O)c1nc[nH]c1C(=O)NC1CCN(C(=O)OC(C)(C)C)CC1)C(=O)OCc1ccccc1 | ? | -79* | 13µM* | ? | ?
Cc1cc(C)c2c(=O)c3c(oc2c1)C(=O)N(CCO)C3c1cccc(O)c1 (centres undefined) | -9% | -58* | 8% | i | -1%
N/C(=N\OC(=O)COc1ccc2ccccc2c1)c1ccccn1 | 41% | -58* | -16% | i | 13%
Cc1ccc(C)c(S(=O)(=O)NCc2ccc(C(=O)N3CCN(C)CC3)cc2)c1 | 5% | 54 | -18% | i | 16%
CCOC(=O)C(C)/C(C)=N/NC(N)=S (centres undefined) | -2% | -60* | -37% | i | ?
CCc1nn2c(-c3ccco3)ccnc2c1-c1ccccc1 | 19% | nt | 6% | i | ?
COc1ccc(-c2ccc(SCC(=O)NCc3ccc4c(c3)OCO4)nn2)cc1OC | 19% | -95* | -6% | i | -15%
Cc1cccc(-c2noc(-c3ccccc3OCC(=O)Nc3ccccc3[N+](=O)[O-])n2)c1 | 6% | nt | -20% | i | -20%
SMILES | ATXN2 expr inh | IL1B secr inh | HepG2 viability | S2 tox | TGFb inhibitor
Cn1nc(C(C)(C)C)cc1C(=O)Sc1cccc(Br)c1 | -3% | -81* | 2% | i | 5%
Cn1c(=O)c2c(-c3ccccc3)n3c(c2n(C)c1=O)C(c1ccc([N+](=O)[O-])cc1)Nc1ccccc1-3 (centres undefined) | -9% | nt | -14% | i | -6%
C[C@@H]1NC(=O)N[C@@H]1CCCCCC(=O)O | 4% | -102* | 0% | i | 9%
Cc1ccc(-c2cc(C(=O)N/N=C/c3ccoc3)c3ccccc3n2)cc1 | 7% | -5 | -10% | i | -9%
Cc1ccc(-c2nc(NCCCN(C)C)c3ccccc3n2)cc1 | nt | ? | -40% | i | -2%
O=c1c2ccccc2sn1-c1ccc(Cl)cc1Cl | ? | -105* | -58% | nt | ?
COc1ccc(F)cc1S(=O)(=O)NCCc1csc(-c2ccc(Cl)cc2)n1 | ? | nt | -24% | ? | 13µM*
CCN1C(=O)N[C@@H](c2cccc(C(F)(F)F)c2)C(C(=O)OC)=C1C | -8% | 6 | -7% | i | 0%
COc1ccc(/C=C2\SC(=Nc3ccccc3Cl)NC2=O)c(OC)c1 | nt | -52* | -14% | ? | -11%
Cc1cc([N+](=O)[O-])ccc1NCc1cccc2ccccc12 | -2% | -66* | -10% | i | -24%
Cc1cc(C)n(C(=O)c2c([N+](=O)[O-])c(C)nn2C)n1 | 1% | -11 | -3% | i | 28%
COc1cc2c(cc1OC)C(C)N(CCc1ccc(Cl)cc1)CC2 (centres undefined) | -32% | -59* | -22% | i | ?
CCn1c(-c2ccccc2F)nc2cc(NC(C)=O)cc(C(=O)N3CCC[C@H]3C(=O)OC)c21 | nt | nt | nt | i | nt
CCC/C=C/c1ccc(CN2C(C)C(=O)N(Cc3cn(Cc4ccco4)nn3)CCS2(=O)=O)cc1 (centres undefined) | -29% | ? | -33% | ? | 22µM*
Cc1ccc2nc(NC(=O)CSCC(=O)OCC(=O)c3ccc(Br)cc3)sc2c1 | 5.6µM* | -1 | -19% | i | -1%
c1ccc(-c2nc3ccccc3n2C(c2ccccc2)c2nc3ccccc3[nH]2)cc1 (centres undefined) | nt | 7 | nt | nt | nt
Cc1cc(C)c2c(n1)sc1c(=O)n(-c3cc(Cl)ccc3C)nnc12 | nt | nt | 2% | nt | -4%
O=C(NNC(=S)Nc1ccccc1Cl)c1ccncc1 | 25% | 17 | -1% | i | 3%
COc1ccc(CNCCc2ccc(Cl)cc2)cc1OCc1ccccc1 | -31%[11.3 µM] | -96* | -92% | ? | ?
N#C/C(=C\c1ccc(Sc2ccc(Cl)cc2)o1)c1nc2ccccc2[nH]1 | 2% | 0 | -31% | i | 5%
CCc1ccc(CN2C(=O)c3ccccc3C2C(=O)NC2CCCCCC2)cc1 (centres undefined) | -4% | nt | 5% | i | 12%
C#C[C@]1(O)CC[C@@H]2[C@@H]3CCC4=CC(=O)CC[C@@H]4[C@H]3CC[C@@]21CC | -19% | nt | nt | nt | nt
O=C(c1ccc(Cl)c([N+](=O)[O-])c1)N(Cc1ccc(F)cc1)C1CCS(=O)(=O)C1 (centres undefined) | -19% | -95* | -2% | i | 0%
